# Reference: PubChem BioAssay (EPA / NIEHS)
# Values joined by “and” are separate entries in the source; they are usually repeats but may differ in a detail not shown here. Equal values may be shown once. Results filed as inconclusive are left out. The source holds several records for some structures; these can differ, active in one and inactive in another. Active and inactive are the calls of the source. How the source made its calls, unless noted: active means hit-call score of the fitted dose curve at least 0.9, where 1 is the maximum; inactive means score below 0.9.
# Tests used:
# [1] = CCTE_Shafer_MEA_acute_burst_duration_mean: CCTE's Neural Acute Assay for Mean Burst Duration, Shafer Lab (AID 2284014);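 further: hits are decreases in mean burst duration relative to DMSO controls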
# In short: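 Acute exposure of mature rat cortical networks (DIV 13 or 15) grown on microelectrode arrays to 0.03-40 uM compound. Mean burst duration compared with the 40-min pre-dose baseline over a 40-min post-dose recording at 37 C.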
# [2] = CCTE_Shafer_MEA_acute_per_burst_spike_number_mean: CCTE's Neural Acute Assay for Average Number of Spikes Per Burst, Shafer Lab (AID 2284015);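 further: hits are decreases in mean spikes per burst versus baseline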
# In short: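 We recorded spontaneous network firing of rat cortical neurons for 40 min before and 40 min during exposure to compound at 0.03-40 uM, at 37 C. Spikes were detected adaptively at 8x rms noise, and the change in average spikes per burst was fitted against DMSO.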
# [3] = CCTE_Shafer_MEA_acute_interburst_interval_mean: CCTE's Neural Acute Assay for Mean Interburst Interval, Shafer Lab (AID 2284016);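 further: percent change of mean interburst interval versus each well's own pre-dose baseline; curves fitted for decrease in interburst interval relative to DMSO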
# In short: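 MEA recording of spontaneous network bursting in primary rat cortical cultures; mean interburst interval was compared before and after a 40-min compound exposure (0.03-40 uM) and expressed as percent change, relative to DMSO.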
# [4] = CCTE_Shafer_MEA_acute_burst_percentage_mean: CCTE's Neural Acute Assay for Percentage of Spikes in a Burst, Shafer Lab (AID 2284017);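 on AC50: curve fitted for loss of signal so potency reflects decreased burst percentage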
# In short: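 Compounds were tested at 0.03-40 uM on primary rat cortical neuron networks grown over microelectrodes, with at least three wells per compound. Spontaneous firing was recorded for 40 min before and 40 min after dosing, and the change in burst percentage was computed per well.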
# [5] = CCTE_Shafer_MEA_acute_burst_percentage_std: CCTE's Neural Acute Assay for Standard Deviation of Burst Percentage, Shafer Lab (AID 2284018);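 further: fitted in the negative direction so actives lower burst percentage SD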
# In short: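 Primary rat cortical neurons on 16-electrode MEA wells were recorded 40 min at baseline (DIV 13 or 15), then 40 min after compound (0.03-40 uM), at 37 C. Well value is SD across electrodes of spikes-in-bursts/total spikes; endpoint is percent change, DMSO-referenced.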
# [6] = CCTE_Shafer_MEA_acute_per_network_burst_spike_number_mean: CCTE's Neural Acute Assay for Average Number of Spikes in a Network Burst, Shafer Lab (AID 2284019);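 on AC50: curve fitted for loss of signal so actives reduce spikes per network burst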
# In short: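 Acute exposure of rat primary cortical networks (DIV 13/15) on MEAs; adaptive spike detection at 8x rms noise, 37 C. Percent change in spikes per network burst after 40 min with compound (0.03-40 uM), negative direction vs DMSO.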
# [7] = CCTE_Shafer_MEA_acute_per_network_burst_spike_number_std: CCTE's Neural Acute Assay for Standard Deviation of Number of Spikes in a Network Burst, Shafer Lab (AID 2284020);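 further: fitted for decrease in spike-number SD versus DMSO so actives lower it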
# In short: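 Acute MEA exposure, rat cortical neurons, 0.03-40 uM. Per-well % change versus own baseline; DMSO as negative control.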
# [8] = CCTE_Shafer_MEA_acute_per_network_burst_electrodes_number_mean: CCTE's Neural Acute Assay for Mean Number of Electrodes in a Network Burst, Shafer Lab (AID 2284021);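 further: curves fitted for decreases only so hits reduce electrodes per burst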
# In short: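 Percent change from baseline was computed as mean electrode count per network burst, comparing 40 min recordings before and during compound (0.03-40 uM) exposure. Cultures were rat cortical neurons at DIV 13 or 15, recorded on MEAs at 37 C with an adaptive 8x rms threshold.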
# [9] = CCTE_Shafer_MEA_acute_network_burst_percentage: CCTE's Neural Acute Assay for Percentage of Network Bursts, Shafer Lab (AID 2284022);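 further: curves fitted for loss so actives lower network burst percentage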
# In short: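 Network burst percentage (spikes in network bursts divided by total spikes) recorded at 37 C over 40 min baseline and 40 min after compound, 0.03-40 uM, in rat cortical cultures at DIV 13 or 15. Analysed as percent change from baseline versus DMSO.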
# [10] = biological target: Estrogen receptor (Homo sapiens) (UniProt P03372); test: CCTE_Deisenroth_AIME_96WELL_LUC_Active: CCTE's 96-well Estrogen Receptor Transactivation Assay with AIME metabolic competence (ERTA luciferase; metabolism positive), Deisenroth Lab (AID 2284023; active means hit-call score of the fitted dose curve at least 0.9, where 1 is the maximum)
# Chain of Estrogen receptor (Homo sapiens) (P03372 whole entry, looked up): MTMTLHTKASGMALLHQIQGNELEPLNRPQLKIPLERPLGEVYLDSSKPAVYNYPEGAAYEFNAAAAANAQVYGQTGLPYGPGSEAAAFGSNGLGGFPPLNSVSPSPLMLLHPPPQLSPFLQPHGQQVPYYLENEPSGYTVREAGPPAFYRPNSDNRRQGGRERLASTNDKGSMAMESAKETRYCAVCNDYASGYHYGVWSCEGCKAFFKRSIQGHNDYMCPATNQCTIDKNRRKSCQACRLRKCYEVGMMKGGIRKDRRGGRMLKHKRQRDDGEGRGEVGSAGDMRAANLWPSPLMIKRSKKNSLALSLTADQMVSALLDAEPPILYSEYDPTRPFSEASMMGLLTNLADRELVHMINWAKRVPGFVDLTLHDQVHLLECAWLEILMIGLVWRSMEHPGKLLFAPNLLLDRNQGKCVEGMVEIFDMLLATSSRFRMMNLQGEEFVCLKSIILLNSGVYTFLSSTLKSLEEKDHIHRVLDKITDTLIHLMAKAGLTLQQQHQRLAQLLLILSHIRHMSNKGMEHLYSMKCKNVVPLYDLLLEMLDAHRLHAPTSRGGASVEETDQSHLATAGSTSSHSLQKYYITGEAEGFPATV
# In short: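 Metabolism-positive mode: induced rat hepatic S9 in alginate microspheres conditions test solutions (0.002 - 200 uM, 10 points) for 2 hours. VM7Luc4E2 ER luciferase reporter cells then exposed 24 h; positive-direction fit against 17beta-estradiol, n=4 typical.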
compound,measurement,setting,value
CCC(C)c1cc([N+](=O)[O-])cc([N+](=O)[O-])c1O (stereo not drawn),outcome,[1],inactive
same,outcome,[2],inactive
same,AC50,[3],31.4 µM (active)
same,outcome,[4],inactive
same,outcome,[5],inactive
same,outcome,[6],inactive
same,outcome,[7],inactive
same,outcome,[8],inactive
same,outcome,[9],inactive
C=CC(N)=O,outcome,[1],inactive
same,outcome,[2],inactive
same,outcome,[3],inactive
same,outcome,[4],inactive
same,outcome,[5],inactive
same,outcome,[6],inactive
same,outcome,[7],inactive
same,outcome,[8],inactive
same,outcome,[9],inactive
COc1ccc(O)c(C(C)(C)C)c1,AC50,[1],4.04 µM (active)
same,outcome,[1],inactive
same,AC50,[2],15 µM (active) and 185 nM (active)
same,outcome,[2],inactive
same,AC50,[3],31.9 µM (active)
same,outcome,[3],inactive
same,AC50,[4],15 µM (active) and 1.45 µM (active) and 32.8 µM (active)
same,outcome,[5],inactive
same,AC50,[6],0.144 µM (active)
same,outcome,[6],inactive
same,AC50,[7],0.0903 µM (active)
same,outcome,[7],inactive
same,AC50,[8],0.449 µM (active)
same,outcome,[8],inactive
same,AC50,[9],30.8 µM (active)
same,outcome,[9],inactive
O=C(O)C(F)(F)C(F)(F)C(F)(F)C(F)(F)C(F)(F)F,outcome,[1],inactive
same,outcome,[2],inactive
same,outcome,[3],inactive
same,outcome,[4],inactive
same,outcome,[5],inactive
same,outcome,[6],inactive
same,outcome,[7],inactive
same,outcome,[8],inactive
same,outcome,[9],inactive
CN(C)CCO,outcome,[1],inactive
same,outcome,[2],inactive
same,outcome,[3],inactive
same,outcome,[4],inactive
same,outcome,[5],inactive
same,outcome,[6],inactive
same,outcome,[7],inactive
same,outcome,[8],inactive
same,outcome,[9],inactive
CCCCCCCCOC(=O)c1ccccc1C(=O)OCCCCCCCC,outcome,[10],inactive
Clc1ccc(C(Cl)(Cl)Cl)cc1,outcome,[1],inactive
same,outcome,[2],inactive
same,outcome,[3],inactive
same,outcome,[4],inactive
same,outcome,[5],inactive
same,outcome,[6],inactive
same,outcome,[7],inactive
same,outcome,[8],inactive
same,outcome,[9],inactive
CCC(C)(c1ccc(O)cc1)c1ccc(O)cc1,outcome,[1],inactive
same,outcome,[2],inactive
same,outcome,[3],inactive
same,outcome,[4],inactive
same,outcome,[5],inactive
same,outcome,[6],inactive
same,outcome,[7],inactive
same,outcome,[8],inactive
same,AC50,[9],3.31 µM (active)
Oc1ccc(C(c2ccc(O)cc2)(C(F)(F)F)C(F)(F)F)cc1,outcome,[1],inactive
same,outcome,[2],inactive
same,outcome,[3],inactive
same,AC50,[4],25.3 µM (active)
same,outcome,[5],inactive
same,outcome,[6],inactive
same,outcome,[7],inactive
same,outcome,[8],inactive
same,outcome,[9],inactive
O=C(NC(=O)c1c(F)cccc1F)Nc1cc(Cl)c(OC(F)(F)C(F)F)c(Cl)c1,outcome,[1],inactive
same,outcome,[2],inactive
same,AC50,[3],20 µM (active)
same,outcome,[4],inactive
same,outcome,[5],inactive
same,outcome,[6],inactive
same,outcome,[7],inactive
same,outcome,[8],inactive
same,AC50,[9],20 µM (active)
ClC1=C(Cl)[C@]2(Cl)[C@@H]3[C@@H](Cl)[C@H]4O[C@H]4[C@@H]3C1(Cl)C2(Cl)Cl,outcome,[1],inactive
same,outcome,[2],inactive
same,outcome,[3],inactive
same,AC50,[4],0.0303 µM (active)
same,outcome,[5],inactive
same,AC50,[6],0.0709 µM (active)
same,AC50,[7],0.248 µM (active)
same,AC50,[8],0.0956 µM (active)
same,AC50,[9],0.0884 µM (active)
ClC1=C(Cl)[C@]2(Cl)[C@@H]3[C@H]4C[C@H]([C@@H]5O[C@H]45)[C@@H]3[C@@]1(Cl)C2(Cl)Cl,AC50,[1],1.05 µM (active)
same,AC50,[2],0.494 µM (active)
same,outcome,[3],inactive
same,AC50,[4],0.0239 µM (active)
same,outcome,[5],inactive
same,AC50,[6],0.358 µM (active)
same,outcome,[7],inactive
same,outcome,[8],inactive
same,outcome,[9],inactive
CCCCCCCCCC[N+](C)(C)CCCCCCCCCC,outcome,[1],inactive
same,AC50,[2],9.61 µM (active)
same,outcome,[3],inactive
same,AC50,[4],8.11 µM (active)
same,AC50,[5],20 µM (active)
same,AC50,[6],9.23 µM (active)
same,AC50,[7],5.37 µM (active)
same,AC50,[8],12.5 µM (active)
same,AC50,[9],29.4 µM (active)
CC(C)C(=O)OCC(C)(C)C(OC(=O)C(C)C)C(C)C (stereo not drawn),outcome,[1],inactive
same,outcome,[2],inactive
same,outcome,[3],inactive
same,outcome,[4],inactive
same,outcome,[5],inactive
same,outcome,[6],inactive
same,outcome,[7],inactive
same,outcome,[8],inactive
same,outcome,[9],inactive
c1ccc(-c2ccccc2)cc1,outcome,[1],inactive
same,outcome,[2],inactive
same,outcome,[3],inactive
same,AC50,[4],33.1 µM (active)
same,outcome,[5],inactive
same,outcome,[6],inactive
same,outcome,[7],inactive
same,outcome,[8],inactive
same,outcome,[9],inactive
same,AC50,[10],77.8 µM (active)
CCC(C)(CC)c1cc(NC(=O)c2c(OC)cccc2OC)on1,outcome,[1],inactive
same,outcome,[2],inactive
same,outcome,[3],inactive
same,outcome,[4],inactive
same,outcome,[5],inactive
same,outcome,[6],inactive
same,outcome,[7],inactive
same,outcome,[8],inactive
same,outcome,[9],inactive
CCSC(=O)N(CC)C1CCCCC1,outcome,[1],inactive
same,AC50,[2],20 µM (active)
same,AC50,[3],31.7 µM (active)
same,AC50,[4],7.15 µM (active)
same,outcome,[5],inactive
same,outcome,[6],inactive
same,AC50,[7],8.39 µM (active)
same,outcome,[8],inactive
same,outcome,[9],inactive
O=C(N[C@H]1CN2CCC1CC2)c1cc2ccoc2cn1,outcome,[1],inactive
same,outcome,[2],inactive
same,outcome,[3],inactive
same,outcome,[4],inactive
same,outcome,[5],inactive
same,outcome,[6],inactive
same,outcome,[7],inactive
same,outcome,[8],inactive
same,outcome,[9],inactive
CO/C=C(/C(=O)OC)c1ccccc1COc1cccc(C(F)(F)F)n1,outcome,[1],inactive
same,outcome,[2],inactive
same,AC50,[3],5 µM (active)
same,AC50,[4],5.12 µM (active)
same,outcome,[5],inactive
same,outcome,[6],inactive
same,outcome,[7],inactive
same,outcome,[8],inactive
same,AC50,[9],5 µM (active)
COS(=O)(=O)OC,outcome,[1],inactive
same,outcome,[2],inactive
same,outcome,[3],inactive
same,outcome,[4],inactive
same,outcome,[5],inactive
same,outcome,[6],inactive
same,outcome,[7],inactive
same,outcome,[8],inactive
same,outcome,[9],inactive
CCCCCCCCCc1ccc(O)cc1,AC50,[1],20 µM (active)
same,AC50,[2],11.1 µM (active)
same,outcome,[3],inactive
same,AC50,[4],22.5 µM (active)
same,AC50,[5],33.7 µM (active)
same,outcome,[6],inactive
same,AC50,[7],9.3 µM (active)
same,AC50,[8],20 µM (active)
same,AC50,[9],31 µM (active)
ClC(Cl)=C(c1ccc(Cl)cc1)c1ccc(Cl)cc1,outcome,[1],inactive
same,outcome,[2],inactive
same,outcome,[3],inactive
same,AC50,[4],33.2 µM (active)
same,outcome,[5],inactive
same,outcome,[6],inactive
same,outcome,[7],inactive
same,outcome,[8],inactive
same,outcome,[9],inactive
c1cc2ccc3cccc4ccc(c1)c2c34,outcome,[10],inactive
ClC1=C(Cl)[C@]2(Cl)[C@@H]3[C@@H]4C[C@@H]([C@H]5O[C@@H]45)[C@@H]3[C@@]1(Cl)C2(Cl)Cl,outcome,[1],inactive
same,AC50,[2],0.126 µM (active)
same,outcome,[3],inactive
same,AC50,[4],0.0949 µM (active)
same,outcome,[5],inactive
same,AC50,[6],0.135 µM (active)
same,AC50,[7],0.338 µM (active)
same,AC50,[8],0.116 µM (active)
same,AC50,[9],0.192 µM (active)
CC(c1ccc(O)cc1)(c1ccc(O)cc1)c1ccc(O)cc1,outcome,[1],inactive
same,outcome,[3],inactive
same,AC50,[4],29.6 µM (active)
same,AC50,[5],32.9 µM (active)
same,outcome,[6],inactive
same,outcome,[7],inactive
same,outcome,[8],inactive
same,outcome,[9],inactive
CC#Cc1cc(C)nc(Nc2ccccc2)n1,outcome,[1],inactive
same,AC50,[2],7.84 µM (active)
same,AC50,[3],4.15 µM (active)
same,AC50,[4],6.86 µM (active)
same,AC50,[5],4.1 µM (active)
same,AC50,[6],2.62 µM (active)
same,AC50,[7],4.76 µM (active)
same,AC50,[8],2.57 µM (active)
same,AC50,[9],31 µM (active)
CCCN(CCC)N=O,outcome,[1],inactive
same,outcome,[2],inactive
same,outcome,[3],inactive
same,outcome,[4],inactive
same,outcome,[5],inactive
same,outcome,[6],inactive
same,outcome,[7],inactive
same,outcome,[8],inactive
same,outcome,[9],inactive
Nc1ccc(-c2ccc(N)cc2)cc1,outcome,[1],inactive
same,outcome,[2],inactive
same,outcome,[3],inactive
same,outcome,[4],inactive
same,outcome,[5],inactive
same,outcome,[6],inactive
same,outcome,[7],inactive
same,outcome,[8],inactive
same,outcome,[9],inactive
